# Source: publication PMC5540273 (PLoS ONE, 2017)
# Columns and labels:
# PIK4CB = system: T1, PIK4CB
# T1 construct: gene PI4KB
# 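Further: kd values determined as follow-up on hits from a single-replicate KINOMEscan panel screen.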
structure (smiles),measurement,setting,value
O=C(Nc1n[nH]c2cc(-c3cccc(F)c3)ccc12)C1CC1 [SB-735464],Kd,NLK,87 nM
O=C1Cc2cc(Nc3nc(NCc4cccc(S(=O)(=O)C(F)(F)F)c4)ncc3C(F)(F)F)ccc2N1,Kd,PAK4,> 10000 nM
same,Kd,PIM1,> 10000 nM
Cc1ccc(NC(=O)c2ccnc(N3CCN(C)CC3)c2)cc1-c1ccc(C(=O)NCC2CC2)cc1 [GW775604],Kd,PDGFRB,300 nM
Cc1nnc(-c2ccc3ncc(-c4ccc(S(C)=O)cc4)n3c2)o1 (stereo not shown),Kd,PDGFRB,490 nM
N#Cc1c(N2CCOCC2)sc(-c2ccn[nH]2)c1-c1ccc(Cl)cc1,Kd,PIK3CA,32 nM
NS(=O)(=O)c1cccc(-c2ccc3nccc(-c4cccc(S(N)(=O)=O)c4)c3c2)c1 [GW867253],Kd,PIK3CG,81 nM
same,Kd,PIK4CB,32 nM
NS(=O)(=O)c1cccc(-c2ccc3ncc(N4CCOCC4)nc3c2)c1 [GSK1535721],Kd,PIK4CB,860 nM
Cc1nnc(-c2ccc3occ(-c4ccc(C(C)O)cc4)c3c2)o1 (stereo not shown),Kd,PIM2,940 nM
